Data as given in PubChem BioAssay.
Calls of active or inactive are those of the source. Unless noted, no rule for the calls is given here.

Key:
[1] = compound effects on lung adenocarcinoma cell viability – A549, calcein-AM fluorescence, 48 h, basal, profiling panel (AID 1162); details: higher = more signal; also: test concentration not given here
[2] = compound effects on differentiated 3T3-L1 adipocyte viability – cell-based, 3T3-L1 adipocytes, calcein-AM fluorescence, 48 h, basal, profiling panel (AID 1163); details: 3T3-L1 adipocytes viability, higher = more signal; also: test concentration not given here
[3] = compound effects on hepatocellular carcinoma cell viability – HepG2, calcein-AM fluorescence, 48 h, basal, profiling panel (AID 1164); details: higher = more signal; also: test concentration not given here
[4] = compound effects on multiple myeloma cell viability – MM1S, calcein-AM fluorescence, 48 h, basal, profiling panel (AID 1165); details: higher = more signal;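 also: viability of MM1S multiple myeloma cells under basal unstimulated conditions; test concentration not given here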
[5] = calcein-AM signal in unstimulated myeloma cells – cell-based, calcein-AM fluorescence, 48 h, PK04 Diversity Set, profiling panel (AID 1166); details: RPMI8226 myeloma viability, higher = more signal;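 also: cells grown under basal conditions without added stimulus; test concentration not given here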
[6] = JC-1 mitochondrial signal, unstimulated HepG2 cells – cell-based, JC-1 fluorescence, 24 h, 100 nL compound, profiling panel (AID 1167); details: HepG2 mitochondrial potential, higher = more signal; also: test concentration not given here
[7] = JC-1 mitochondrial signal, unstimulated adipocytes – cell-based, JC-1 fluorescence, 3T3-L1 adipocytes, 24 h, 100 nL compound, profiling panel (AID 1168); details: JC-1 mitochondrial fluorescence, higher = more signal, called active from +8 up or from −8 down; also: test concentration not given here
[8] = JC-1 mitochondrial signal, unstimulated myeloma cells – cell-based, JC-1 fluorescence, RPMI8226, 24 h, 100 nL compound, profiling panel (AID 1169); details: JC-1 mitochondrial potential fluorescence, higher = more signal; also: test concentration not given here
[9] = JC-1 mitochondrial signal, unstimulated MM1S myeloma – cell-based, JC-1 fluorescence, 24 h, 100 nL compound, profiling panel (AID 1170); details: MM1S mitochondrial potential, higher = more signal; also: test concentration not given here
[10] = resazurin metabolic signal in A549 cells – cell-based, resazurin fluorescence, 24 h, PK04 Diversity Set, profiling panel (AID 1171); details: A549 viability, higher = more signal, called active from +8 up or from −8 down; also: test concentration not given here
[11] = resazurin metabolic signal in HepG2 cells – cell-based, resazurin fluorescence, 24 h, PK04 Diversity Set, profiling panel (AID 1172); details: HepG2 viability, higher = more signal; also: test concentration not given here
[12] = budding yeast growth changes without added modifier – OD600, strain BY4716, 24 h, basal condition, primary screen (AID 1173); details: S. cerevisiae BY4716 growth, OD600, 24 h; higher = more signal, called active from +8 up or from −8 down
[13] = viability profiling in MM1S myeloma cells – cell-based, resazurin fluorescence, basal, 24 h, PK04 Diversity Set, profiling panel (AID 1174); details: higher = more signal, called active from +8 up or from −8 down; also: test concentration not given here
[14] = biological target: Dihydroorotate dehydrogenase (quinone), mitochondrial (Plasmodium falciparum (isolate 3D7)) (UniProt Q08210); assay: inhibition of P. falciparum DHODH – biochemical, C-terminal His tag, absorbance 600 nm, primary screen (AID 1175); details: PfDHODH enzyme, DCIP absorbance 600 nm; higher = more signal, called active from +8 up or from −8 down;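 also: recombinant parasite enzyme with a five histidine tag at its C terminus; test concentration not given here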
[15] = inhibition of PAO1 biofilm formation – strain PAO1, LB-PBS medium, absorbance 600 nm, primary screen (AID 1176); also: test concentration not given here; details: P. aeruginosa PAO1 growth/biofilm, A600, 12 h; higher = more signal
[16] = growth modulation of vineyard yeast isolate – strain RM11-1a, OD600, basal, 24 h, primary screen (AID 1177);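 also: cultures grown under basal conditions with no added stressor; test concentration not given here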; details: S. cerevisiae RM11-1a growth, OD600, 24 h; higher = more signal, called active from +8 up or from −8 down
[17] = growth of efflux-deficient E. coli DRC39 – strain DRC39, OD650, 24 h, E. coli filamentation inducers, primary screen (AID 1178);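 also: growth measured as culture turbidity by optical density at 650 nm; test concentration not given here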; details: E. coli DRC39 acrAB, higher = more signal, called active from +8 up or from −8 down
[18] = growth of efflux-deficient E. coli DRC39 – strain DRC39, OD650, 48 h, E. coli filamentation inducers, primary screen (AID 1179);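 also: screen aims at cell division blockers that make cells filament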; details: E. coli DRC39 delta-acrAB growth, higher = more signal, called active from +8 up or from −8 down
[19] = viability profiling in RPMI8226 myeloma cells – cell-based, resazurin fluorescence, basal, 24 h, PK04 Diversity Set, profiling panel (AID 1180); details: higher = more signal;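 also: RPMI8826 multiple myeloma cell line at 5000 cells per well; test concentration not given here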
[20] = biological target: E3 ubiquitin-protein ligase XIAP (Homo sapiens) (UniProt P98170); assay: small molecules binding XIAP protein – biophysical, small-molecule microarray, fluorescence 635 nm, primary screen (AID 1181); details: higher = more signal;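 also: score merges 667 nm emission and signal to noise over triplicate slides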
E3 ubiquitin-protein ligase XIAP (Homo sapiens), sequence (P98170 whole entry, looked up): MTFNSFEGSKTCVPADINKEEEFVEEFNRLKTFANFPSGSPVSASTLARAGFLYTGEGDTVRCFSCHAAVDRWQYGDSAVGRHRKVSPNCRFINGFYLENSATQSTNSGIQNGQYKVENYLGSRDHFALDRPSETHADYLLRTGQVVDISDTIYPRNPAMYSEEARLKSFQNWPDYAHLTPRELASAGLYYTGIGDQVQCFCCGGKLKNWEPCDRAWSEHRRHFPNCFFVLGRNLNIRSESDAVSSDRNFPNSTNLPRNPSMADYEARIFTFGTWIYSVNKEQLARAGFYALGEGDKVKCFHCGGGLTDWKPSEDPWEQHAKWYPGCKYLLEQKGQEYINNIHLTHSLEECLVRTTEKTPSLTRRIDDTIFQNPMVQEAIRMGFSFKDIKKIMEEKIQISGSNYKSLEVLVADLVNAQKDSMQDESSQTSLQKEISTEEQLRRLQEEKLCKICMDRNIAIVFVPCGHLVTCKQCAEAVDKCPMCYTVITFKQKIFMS

Dihydroorotate dehydrogenase (quinone), mitochondrial (Plasmodium falciparum (isolate 3D7)), sequence (Q08210 whole entry, looked up): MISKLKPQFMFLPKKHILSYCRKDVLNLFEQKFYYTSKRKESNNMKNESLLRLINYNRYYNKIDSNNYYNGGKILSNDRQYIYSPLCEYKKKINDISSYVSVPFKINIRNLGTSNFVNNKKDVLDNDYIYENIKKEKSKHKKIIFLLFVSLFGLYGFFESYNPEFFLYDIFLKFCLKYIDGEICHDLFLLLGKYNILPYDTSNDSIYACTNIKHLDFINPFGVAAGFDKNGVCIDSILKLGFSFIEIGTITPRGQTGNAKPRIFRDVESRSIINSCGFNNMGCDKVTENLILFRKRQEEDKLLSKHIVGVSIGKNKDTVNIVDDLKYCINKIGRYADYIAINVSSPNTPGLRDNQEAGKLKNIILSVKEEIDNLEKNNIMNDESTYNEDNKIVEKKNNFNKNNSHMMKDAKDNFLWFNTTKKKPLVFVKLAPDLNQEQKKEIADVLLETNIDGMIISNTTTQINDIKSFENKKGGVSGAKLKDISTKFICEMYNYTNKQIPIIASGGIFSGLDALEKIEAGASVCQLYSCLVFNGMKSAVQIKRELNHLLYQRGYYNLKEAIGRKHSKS

Row | SMILES | z-score [1] | z-score [2] | z-score [3] | z-score [4] | z-score [5] | z-score [6] | z-score [7] | z-score [8] | z-score [9] | z-score [10] | z-score [11] | z-score [12] | z-score [13] | composite z-score [14] | z-score [15] | z-score [16] | z-score [17] | z-score [18] | z-score [19] | composite z-score [20]
1 | CCCCC=C[C@@H](NC(=O)c1ccco1)c1ccccc1 | -1.08 | -0.872 | 0.264 | -0.499 | -1.16 | 0.989 | 0.0899 (inactive) | 0.112 | -1.05 | 0.335 (inactive) | 1 | 1.42 (inactive) | 0.356 (inactive) | 0.559 (inactive) | -0.126 (inactive) | 0.846 (inactive) | 0.358 (inactive) | 0.815 (inactive) | 0.223 | -0.123
2 | CCOC(=O)C[C@H]1[C@H](OC(=O)c2ccc(-c3ccccc3)cc2)[C@@H](NC(=O)Cc2ccc(OC)cc2)c2cc(OCCCO)ccc2N1C(=O)c1ccc2ccccc2n1 | -0.315 | -0.357 | 0.143 | -0.514 | -0.129 | 0.176 | 0.824 (inactive) | 0.0708 | -0.625 | 0.596 (inactive) | -0.458 | -0.533 (inactive) | -0.607 (inactive) | -0.236 (inactive) | 0.055 (inactive) | -0.586 (inactive) | -0.536 (inactive) | -0.485 (inactive) | -0.893 | 0.091
3 | COc1cc2c(cc1O)C(C)N(Cc1cccc(OC(F)(F)F)c1)CC2 (stereo not given) | -0.762 | 0.815 | -1.51 | -2.34 | -2 | 0.0471 | -0.793 (inactive) | 0.0842 | -1.24 | 0.849 (inactive) | 0.177 | -0.713 (inactive) | -1.33 (inactive) | -1.44 (inactive) | -0.255 (inactive) | 0.279 (inactive) | 0.506 (inactive) | 0.324 (inactive) | -0.622 | 0.427
4 | [N-]=[N+]=Nc1ccccc1[C@@H]1OC(c2ccc(OCCCO)cc2)=N[C@]1(CCS(=O)(=O)c1ccccc1)C(=O)N1CCOCC1 | 1.53 | 0.293 | 1.33 | 0.0503 | -0.908 | 0.431 | 0.406 (inactive) | -0.746 | -0.799 | -0.549 (inactive) | -0.167 | 0.907 (inactive) | -0.638 (inactive) | 1.56 (inactive) | 0.507 (inactive) | 1.9 (inactive) | -0.311 (inactive) | 0.0945 (inactive) | -1.19 | 0.182
5 | COC(=O)[C@@]1(Cc2ccccc2)[C@H]2c3cc(C(=O)N4CCCC4)n(Cc4ccc(C)o4)c3C[C@H]2CN1C(=O)c1ccccc1 | -1.25 | 0.726 | 0.252 | -1.47 | -2.33 | 1.78 | -0.753 (inactive) | -1.02 | -0.449 | -0.646 (inactive) | -1.59 | 0.476 (inactive) | -1.5 (inactive) | -0.376 (inactive) | 0.399 (inactive) | -0.219 (inactive) | -0.691 (inactive) | -0.471 (inactive) | -2.47 | 0.0632
6 | COC(=O)[C@]1(Cc2ccccc2N=[N+]=[N-])N=C(c2ccc(OCCCO)cc2)O[C@@H]1c1ccccc1N=[N+]=[N-] | -3.83 | -0.504 | -5.54 | -3.59 | -3.94 | -2.39 | -0.708 (inactive) | -1.2 | -2.8 | -2.87 (inactive) | -3.41 | -0.569 (inactive) | -6.71 (inactive) | 0.519 (inactive) | 0.755 (inactive) | -0.0599 (inactive) | 0.2 (inactive) | -0.54 (inactive) | -7 | 0.165
7 | CCN(CC)c1ccc(N2CC=CC34O[C@@H]5C=CCCOC(=O)C5[C@H]3C(=O)N(CCCCCO)[C@@H]4C2=O)cc1 (stereo not given in full) | 1.69 | 0.132 | 1.08 | 1.39 | -0.0513 | 1.65 | 1.27 (inactive) | 0.589 | 0.84 | 1.62 (inactive) | 1.72 | -0.8 (inactive) | 0.974 (inactive) | -0.644 (inactive) | 0.165 (inactive) | -0.866 (inactive) | 2.21 (inactive) | 2.23 (inactive) | 1.16 | 0.354
8 | Cc1c(NC(=O)CC#N)c(=O)n(-c2ccccc2)n1C | 1.62 | 0.317 | 0.954 | 0.0823 | 0.106 | 1.42 | 0.166 (inactive) | -0.128 | -0.63 | 0.234 (inactive) | 1.02 | -0.267 (inactive) | 1.07 (inactive) | -0.544 (inactive) | 0.531 (inactive) | -1.25 (inactive) | 1.37 (inactive) | 1.47 (inactive) | 0.526 | 0.0345
9 | COC(=O)[C@@]1(Cc2ccc(OC)cc2)[C@H]2c3cc(C(=O)N4CCCC4)n(CCc4c[nH]c5cc(F)ccc45)c3C[C@H]2CN1C(=O)c1ccccc1 | 0.866 | -0.124 | 0.172 | -1.08 | -0.758 | -0.37 | 0.492 (inactive) | -0.304 | -0.662 | 0.313 (inactive) | -0.679 | 1.15 (inactive) | -0.502 (inactive) | 0.461 (inactive) | 0.964 (inactive) | 0.473 (inactive) | -0.29 (inactive) | -0.141 (inactive) | -0.642 | 0.172
10 | CC(C)=CCCC(C)=CC(O)C1C=CC2C(=O)N(c3ccccc3)C(=O)C2N1Nc1ccccc1 (stereo not given) | -0.846 | -1.34 | -0.731 | -1.77 | -1.02 | -2 | 0.224 (inactive) | -0.222 | -0.236 | -0.518 (inactive) | -1.4 | -1.66 (inactive) | -1.49 (inactive) | 0.0928 (inactive) | 1.32 (inactive) | 0.42 (inactive) | -0.994 (inactive) | -0.927 (inactive) | -1.56 | 0.0655
11 | C=C(CCCC)C(=O)CC[C@H](OC(=O)c1cccnc1)c1cccc(OCCO)c1 | 0.952 | 0.136 | 0.316 | -3.35 | -2.66 | 1.39 | 0.139 (inactive) | -0.726 | -0.592 | 0.358 (inactive) | -0.53 | 0.704 (inactive) | -1.29 (inactive) | -0.455 (inactive) | -0.21 (inactive) | 1.7 (inactive) | 0.477 (inactive) | 0.262 (inactive) | -2.01 | -0.0582
12 | CCOC(=O)C1=CCC(c2ccc([N+](=O)[O-])cc2)N(S(=O)(=O)c2ccc(C)cc2)C1 (stereo not given) | -0.561 | -1.29 | 0.0862 | -0.0901 | -1.17 | 2.63 | -0.769 (inactive) | 0.877 | -2.12 | 0.395 (inactive) | 0.291 | 2.15 (inactive) | -1.1 (inactive) | 0.774 (inactive) | -0.116 (inactive) | 2.42 (inactive) | -0.627 (inactive) | -0.418 (inactive) | -1.5 | -0.0513
13 | COCCCNC(=O)[C@@]1(CCC(=O)OC(C)(C)C)N=C(c2ccc(OCCCO)cc2)O[C@H]1c1ccccc1CN=[N+]=[N-] | 0.463 | 0.892 | -0.244 | 0.153 | -0.853 | 0.88 | -0.736 (inactive) | 0.665 | 0.5 | 0.155 (inactive) | 0.495 | -0.78 (inactive) | -0.0488 (inactive) | -0.256 (inactive) | -0.167 (inactive) | 0.424 (inactive) | 0.481 (inactive) | -0.28 (inactive) | 0.423 | -0.212
14 | COC(=O)[C@@]1(Cc2ccccc2N=[N+]=[N-])COC(c2ccc(OCCCO)cc2)=N1 | -0.851 | -1.01 | -0.388 | -3.53 | -2.82 | -0.472 | -0.605 (inactive) | -0.125 | -0.0849 | 0.468 (inactive) | -0.799 | -10.7 (active) | -1.43 (inactive) | 0.215 (inactive) | 0.907 (inactive) | 1.42 (inactive) | -0.993 (inactive) | -1.46 (inactive) | -0.496 | 0.0593
